FBW7 activator: activators of human E3 ligase FBW7; 650,000 tested, 0.13% active; AlphaScreen FBW7–phospho-cyclin E peptide binding, activator screen; normalized activity (activation), % at 26.1 µM; Q969H0; in the data active = normalized activity above about 1.9%;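 note: purified mutant Fbw7 with reduced substrate affinity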
GPR151 ag: activates the human receptor GPR151. PathHunter beta-arrestin GPR151 cells, luminescence. activation, % at 11.2 µM. 650,000 tested, 1% active; in the data active = activation above about 4.9%;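 note: 0% = median of compound wells and 100% = cells with positive control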
TEAD-YAP inh: TEAD-YAP interaction inhibition; inhibition, % at 9.12 µM; 640,000 tested, 1.4% active; HEK-TIYL cells, TEAD-Gal4/YAP UAS-luciferase luminescence; in the data active = inhibition above about 32%;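 note: 0% = median of test compound wells and 100% = reference inhibitor wells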
MITF inh: blocks human microphthalmia-associated transcription factor. O75030. AlphaScreen MITF homodimerization, bead proximity signal. inhibition, % at 2.6 µM. 650,000 tested, 0.91% active. AID 1259374; in the data active = inhibition above about 50%;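 note: 0% = vehicle wells with protein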
Target sequence (O75030 whole entry, looked up): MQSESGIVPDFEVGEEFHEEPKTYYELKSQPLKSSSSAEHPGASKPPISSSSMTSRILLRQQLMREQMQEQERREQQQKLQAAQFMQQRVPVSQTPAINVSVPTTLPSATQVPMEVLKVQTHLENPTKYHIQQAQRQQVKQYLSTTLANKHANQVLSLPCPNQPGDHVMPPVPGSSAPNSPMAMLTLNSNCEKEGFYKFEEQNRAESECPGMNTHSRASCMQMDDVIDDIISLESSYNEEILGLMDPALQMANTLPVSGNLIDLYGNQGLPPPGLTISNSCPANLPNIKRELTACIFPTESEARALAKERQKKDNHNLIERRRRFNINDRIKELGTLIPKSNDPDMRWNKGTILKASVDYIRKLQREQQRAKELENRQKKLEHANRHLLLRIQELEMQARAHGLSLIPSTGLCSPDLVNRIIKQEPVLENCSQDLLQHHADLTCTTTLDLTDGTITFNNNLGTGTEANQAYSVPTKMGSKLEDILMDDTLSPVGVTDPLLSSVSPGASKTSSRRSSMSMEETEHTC
MITF inh conf: human MITF inhibition, confirmation; inhibition, % at 2.6 µM; AlphaScreen MITF homodimerization, biotin/His-MITF beads; shares compounds with MITF inh; 4,700 tested, 16% active; AID 1259372;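 active = inhibition above a cutoff derived from the DMSO control wells, cut at about 28% in these data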;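 note: 0% = MITF dimer wells with DMSO only; inhibitors lower the bead chemiluminescence by keeping MITF from dimerizing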
AS interf DR: optically interferes with AlphaScreen signal in dose response. 480 tested, 6% active. IC50, µM. AlphaScreen optical interference counterscreen, cell-free. shares compounds with MITF inh; call rule not given here
AS interf ctr: counter-screen: compounds optically interfering with AlphaScreen; LysRS AlphaScreen counterscreen, signal interference, triplicate; 4,700 tested, 7.6% active; shares compounds with MITF inh; inhibition, % at 2.6 µM;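 active = inhibition above a cutoff derived from the DMSO control wells, cut at about 30% in these data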
* marks the source's active call; other numbers are inactive results; / = no result given. Shown are actives, neighbours in structure and some others; about 3.4% of the full set was active somewhere.

SMILES | FBW7 activator | GPR151 ag | TEAD-YAP inh | MITF inh | MITF inh conf | AS interf ctr | others
O=C(c1ccccc1)c1ccc(OCCCN2CCCC2)cc1 | 0.1 | -1.5 | 8.0 | 53.3* | -0.1 | 0.1
O=C(c1cccc(N(CCO)CCO)c1)N1C2CCC1CC(c1ccc(F)cc1)C2 (stereo not given) | -0.2 | 0.5 | -4.4 | -5.0 | / | /
c1cc(C23CC4CC(CC(C4)C2)C3)ccn1 | -0.1 | 1.7 | -7.7 | 4.3 | / | /
COc1ccc(-c2nc(C(N)=O)c3[nH]c(=O)n(-c4ccc(F)cc4)c3n2)cc1OC | 0.2 | -2.0 | 8.4 | 1.2 | / | /
COc1cc(-c2nc(C(N)=O)c3[nH]c(=O)n(-c4ccc(C)cc4)c3n2)cc(OC)c1OC | -0.1 | 0.5 | 6.3 | -11.3 | / | /
CN1C(=O)N(C)C2OC(C3OC4C(O3)N(C)C(=O)N4C)OC21 (stereo not given) | 0.1 | -0.2 | 1.9 | 54.7* | 8.4 | 11.0
CCCN1CCCc2cc(CCNS(=O)(=O)c3cccs3)ccc21 | 0.0 | -1.0 | -3.4 | 58.5* | -6.0 | -2.8
Cc1ccccc1OC(C)C(=O)NCC1CCCO1 (stereo not given) | 0.6 | -0.1 | 5.3 | 10.2 | / | /
CCOc1ccc(CN2CCN(Cc3ccc(OC)c(OCc4ccccc4)c3)CC2)cc1 | -0.1 | 1.0 | 16.4 | 69.3* | -10.4 | 4.9
COc1cc(/C=N/Nc2ncnc3nc[nH]c23)cc(OC)c1OC | 0.0 | -1.1 | -6.8 | 1.4 | / | /
O=[N+]([O-])c1ccccc1S(=O)(=O)N1CCN(Cc2ccncc2)CC1 | -0.2 | 0.2 | -2.6 | 75.9* | 9.8 | 14.8
CCNS(=O)(=O)c1ccc(Cl)c(Cl)c1 | 0.0 | -0.5 | 3.5 | 56.4* | -1.6 | 5.3
CCOC(=O)Cn1cc(C=O)c2ccccc21 | 0.8 | 0.1 | -1.9 | -0.9 | / | /
CCCOC(=O)c1c(NC(=O)C2CCCCC2C(=O)O)sc(C)c1C (stereo not given) | 0.1 | -0.8 | -5.3 | 13.7 | / | /
CN1C(C(=O)c2ccccc2)=C(N)c2ccccc2S1(=O)=O | -0.2 | -1.0 | 12.8 | -2.6 | / | /
Nc1nc(NCCN2CCOCC2)nc2c1ncn2-c1ccsc1 | 0.0 | 0.5 | 3.8 | -0.8 | / | /
O=C(Nc1cccc2ncccc12)C12CC3CC(CC(C3)C1)C2 | 0.5 | 0.6 | -10.5 | 11.8 | / | /
COCCN(C(C)=O)c1nnc(-c2ccc(C)cc2)s1 | 0.5 | -0.4 | -46.5 | 15.0 | / | /
COc1cccc(/C=N/NC(=O)c2cc(-c3ccc(C)o3)[nH]n2)c1O | 0.4 | -0.8 | 22.0 | 40.6 | / | /
NC1(C(Cl)(Cl)Cl)Oc2ccccc2O1 | -0.6 | 0.0 | -6.7 | 83.5* | 113.5* | 24.5 | AS interf DR=>6.48
COc1ccc(CN2CCN(Cc3ccco3)CC2)cc1Br | -0.2 | -0.3 | 1.9 | 72.3* | 12.1 | 15.8
O=C(NC1CCCCCC1)c1cccc(I)c1 | 0.2 | 0.4 | -46.3 | 2.8 | / | /
Cc1ccc(C)c(OCCOCCN2CC(C)OC(C)C2)c1C (stereo not given) | -0.1 | 0.3 | 2.1 | 52.0* | -5.5 | -3.6
COc1ccc(CNC(=O)N2CCN(CC(=O)c3ccco3)CC2)cc1OC | 0.4 | -0.4 | -10.0 | 53.8* | 13.1 | 19.8
COc1cc(C(=O)N2CCN(Cc3ccc(Br)cc3)CC2)cc(OC)c1OC | 0.3 | 0.0 | -3.0 | 54.5* | 9.0 | 9.1
SMILES | FBW7 activator | GPR151 ag | TEAD-YAP inh | MITF inh | MITF inh conf | AS interf ctr | others
COc1ccc(CN2CCN(CC3CC4C=CC3C4)CC2)c(OC)c1 (stereo not given) | -0.4 | 1.5 | 0.9 | 72.0* | 5.1 | -1.0
O=C(/C=C/Nc1cccc(Br)c1)c1cccs1 | -0.1 | -0.8 | -55.4 | -9.8 | / | /
O=C(Nc1cccc(Cl)c1)c1cc(-c2cccs2)on1 | 0.1 | -0.1 | -17.3 | 14.7 | / | /
CC1CCC(N2CCN(Cc3ccccn3)CC2)CC1 (stereo not given) | 0.6 | -1.5 | 11.9 | 63.6* | 0.5 | 3.4
COc1cc(CNC2CCCc3ccccc32)cc(OC)c1O (stereo not given) | 0.1 | 0.2 | 18.1 | 57.2* | 8.3 | 17.7
Cc1c(C(=O)NC(=S)Nc2cccc(NC(=O)c3ccco3)c2)oc2ccccc12 | -0.3 | 1.1 | -11.6 | 3.7 | / | /
OCC1CCCCN1Cc1cccc(Cl)c1Cl (stereo not given) | 1.1 | -1.3 | 2.6 | 6.3 | / | /
CC(C)[C@H]1NC(=O)[C@H]2CN(C(=O)c3ccccc3)CCN2C1=O | -0.1 | 1.2 | -12.1 | 4.0 | / | /
Clc1ccccc1CN1CCN(Cc2ccco2)CC1 | -0.1 | 0.9 | -20.1 | 69.3* | 15.8 | 15.6
